From PubChem BioAssay (Tox21)
Records with an inconclusive call do not appear. Calls of active or inactive are those of the source. Unless noted, calls follow the shape of the dose curve; as a rule, active = well fitted curve in the direction sought with a large enough effect in the repeat runs; inconclusive = weak or mixed curves; inactive = no such curve, though single readings can be large; an effect the other way counts as inactive or inconclusive.

Columns and labels:
[1] = qHTS assay to identify small molecule agonists of the NFkB signaling pathway (AID 1159509; active = well fitted curve in the direction sought with a large enough effect in the signal ratio in the repeat runs, not every such curve was filed as active; the % refers to the signal ratio; also: series mostly up to about 61 µM)
Summary of the method: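 NFkB-bla ME-180 cells with a beta-lactamase reporter under an NF-kB response element were plated overnight, treated with compounds in DMSO for 5 hr at 37 C, then loaded with FRET substrate for 1.5 hr at room temperature.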

[2] = qHTS assay to identify small molecule agonists of the NFkB signaling pathway - cell viability counter screen (AID 1159515; calls by dose curve; also: series mostly up to about 61 µM; nearly all actives have a fitted effect of over 55% in size)
Summary of the method: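 Using the same wells as the NFkB reporter read, ME-180 NFkB-bla cells given compounds for 5 hr were assessed for viability via CellTiter-Glo, with luminescence taken after a 30 min room-temperature incubation.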

[3] = qHTS assay to identify small molecule agonists of the endoplasmic reticulum stress response signaling pathway (AID 1159516; active = well fitted activation curve with a large enough effect in the signal ratio in the repeat runs, not every such curve was filed as active; the % refers to the signal ratio)
Summary of the method: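 An ESRE-bla HeLa cell assay: compounds were pin-transferred from DMSO onto overnight-plated cells and left 5 hr at 37 C. Substrate was then loaded for 2 hr at room temperature before reading fluorescence at 460 nm and 530 nm.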

[4] = qHTS assay to identify small molecule agonists of the endoplasmic reticulum stress response signaling pathway - cell viability counter screen (AID 1159517; calls by dose curve;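 also: HeLa cells carrying an ER stress response element beta-lactamase reporter; series mostly up to about 61 µM; nearly all actives have a fitted effect of over 50% in size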)
Summary of the method: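 Luminescence readout: CellTiter-Glo, 30 min RT, same wells as the ESRE-bla reporter read. HeLa ESRE-bla, 1,500 cells/well, o/n 37 C; cpd 5 hr 37 C/5% CO2.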

[5] = qHTS assay to identify small molecule antagonists of the retinoid-related orphan receptor gamma (ROR-gamma) signaling pathway - cell viability counter screen (AID 1159520); also: nearly all actives have a fitted effect of over 50% in size
Summary of the method: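 Tet-on ROR gamma CHO cells (1,000/well) were plated 4 hr, given compounds in DMSO for 2 hr at 37 C, then induced with 1 uM final doxycycline for 16 hr. Viability was read as ATP by CellTiter-Glo luminescence after 30 min.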

[6] = target: Nuclear receptor ROR-gamma (Homo sapiens) (UniProt P51449); test: qHTS assay to identify small molecule antagonists of the retinoid-related orphan receptor gamma (ROR-gamma) signaling pathway (AID 1159521;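 also: CHO cells with doxycycline inducible ROR-gamma driving an RORE luciferase reporter; top concentration of the series differs between compounds; nearly all actives have a fitted effect of over 50% in size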)
Summary of the method: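 Screening format: cell-based luciferase reporter in CHO cells with doxycycline-inducible RORγ. Compound pre-exposure lasts 2 h, doxycycline is 1 uM final, induction runs 16 h at 37 C, and ONE-Glo luminescence is read.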

[7] = qHTS assay to identify small molecule agonists of the AP-1 signaling pathway - cell viability counter screen (AID 1159525; calls by dose curve; also: nearly all actives have a fitted effect of over 55% in size)
Summary of the method: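 ME-180 AP-1-bla, 2500 cells/well, Opti-MEM + 0.5% dialyzed FBS; overnight 37 °C; cpd 15-pt titration, 5 h 37 °C; CellTiter-Glo 30 min RT; luminescence read; normalised to TOAB and DMSO controls.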

[8] = qHTS assay to identify small molecule agonists of the AP-1 signaling pathway (AID 1159526; calls by dose curve)
[9] = target: Retinoic acid receptor RXR-alpha (Homo sapiens) (UniProt P19793); test: qHTS assay to identify small molecule agonists of the RXR signaling pathway (AID 1159527; calls by dose curve; also: nearly all actives have a fitted effect of over 35% in size)
Summary of the method: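 Fluorescence ratio readout (460 vs 530 nm) from GeneBLAzer RXR-alpha HEK 293T cells after 16 hr compound treatment; cells seeded 5 hr beforehand in low-serum, charcoal-stripped medium.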

[10] = qHTS assay to identify small molecule antagonists of the retinoid acid receptor (RAR) signaling pathway - cell viability counter screen (AID 1159551); also: nearly all actives have a fitted effect of over 35% in size
Summary of the method: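 Retinol-stimulated (1 uM final) C3RL4 cells, compound 6 h, 37 C; readout CellTiter-Glo luminescence (ATP) after 30 min RT incubation.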

[11] = qHTS assay to identify small molecule antagonists of the estrogen related receptor (ERR) signaling pathway from Tox21 library - cell viability counter screen (AID 1224834); also: nearly all actives have a fitted effect of over 30% in size
Summary of the method: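 After 17.5 h of compound exposure at 37 C, ERR cells are incubated with CellTiter-Fluor for 30 min and fluorescence intensity serves as the viability measure.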

[12] = qHTS assay to identify small molecule antagonists of the vitamin D receptor (VDR) signaling pathway - cell viability counter screen (AID 743225); also: nearly all actives have a fitted effect of over 50% in size
Summary of the method: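 In this counter screen, VDR-bla HEK 293T cells receive test compound plus 3 nM final calcitriol for 16 h at 37C. Room-temperature steps of 2 h with the beta-lactamase substrate, then 30 min with CellTiter-Glo, precede the luminescence read.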

[13] = qHTS assay to identify small molecule agonists of the RXR signaling pathway - cell viability counter screen (AID 1159529)
Summary of the method: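 Viability read-out for the RXR-alpha agonist qHTS: luminescent CellTiter-Glo signal after 30 min at RT. HEK 293T bla reporter cells, 2% charcoal-stripped FBS, 16 hr compound incubation; tetraoctyl ammonium bromide as cytotoxic control.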

[14] = qHTS assay to identify small molecule antagonists of the retinoic acid receptor (RAR) signaling pathway (AID 1159552; also: nearly all actives have a fitted effect of over 50% in size)
Summary of the method: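 Using a RARE-driven luciferase construct in C3RL4 cells, retinol at 1 uM final provided the agonist stimulus while compounds were co-applied. After 6 hours at 37 C, luminescence was recorded to flag inhibitors of retinol signaling.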

[15] = qHTS assay to identify small molecule agonists of the retinoic acid receptor (RAR) signaling pathway (AID 1159553)
Summary of the method: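 Reporter readout comes from luciferase under RARE control in C3RL4 cells; compound exposure lasts 6 hr at 37 C in 5% CO2, and luminescence is recorded following a 30 min room-temperature incubation with reagent.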

[16] = qHTS assay to identify small molecule antagonists of the estrogen related receptor (ERR) signaling pathway - cell viability counter screen (AID 1224818); also: series mostly up to about 46 µM
Summary of the method: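 After a 6 h pre-incubation, ERR cells were dosed by pin tool with compounds, positive/negative controls or DMSO alone. Following 17.5 h at 37 C and 30 min with CellTiter-Fluor, fluorescence was recorded.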

[17] = qHTS assay to identify small molecule antagonists of the estrogen related receptor signaling pathway with the pleiotropic PPARgamma coactivator (PGC) cell viability counter screen (AID 1224822; also: series mostly up to about 46 µM)
Summary of the method: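 PGC/ERR cells were plated at 2,000 per well and allowed 6 h to settle before compound addition. Following 17.5 h at 37 C, CellTiter-Fluor reagent was added and fluorescence was read 30 min later.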

Measured: Potency

Chain of Retinoic acid receptor RXR-alpha (Homo sapiens) (P19793 whole entry, looked up): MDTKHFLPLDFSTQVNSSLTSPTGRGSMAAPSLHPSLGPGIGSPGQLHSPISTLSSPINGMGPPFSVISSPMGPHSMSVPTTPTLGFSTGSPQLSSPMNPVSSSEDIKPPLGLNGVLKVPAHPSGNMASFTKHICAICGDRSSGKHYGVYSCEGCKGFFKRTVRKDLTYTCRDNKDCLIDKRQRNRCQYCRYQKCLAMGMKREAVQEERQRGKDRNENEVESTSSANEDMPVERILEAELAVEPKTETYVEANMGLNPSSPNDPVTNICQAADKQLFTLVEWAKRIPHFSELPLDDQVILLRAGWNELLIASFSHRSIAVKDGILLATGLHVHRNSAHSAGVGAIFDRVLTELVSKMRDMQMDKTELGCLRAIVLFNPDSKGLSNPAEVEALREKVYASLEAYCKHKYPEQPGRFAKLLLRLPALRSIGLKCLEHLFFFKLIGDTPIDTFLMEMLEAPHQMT

O=C1CN=C(c2ccccc2)c2cc([N+](=O)[O-])ccc2N1
inactive: [1] | [2] | [3] | [4] | [5] | [6] | [7] | [8] | [9] | [10] | [11]

C[N+](=O)[O-]
inactive: [12] | [1] | [2] | [3] | [4] | [5] | [6] | [7] | [8] | [9] | [13] | [10] | [11]

CCOC(=O)C1(c2ccccc2)CCN(CCc2ccc(N)cc2)CC1
inactive: [12] | [1] | [2] | [3] | [4] | [5] | [6] | [7] | [8] | [9] | [10] | [14] | [15] | [11]

OC(Cn1cncn1)(c1ccc(F)cc1)c1ccccc1F (stereo not drawn)
inactive: [12] | [1] | [2] | [3] | [4] | [5] | [6] | [7] | [8] | [9] | [13] | [10] | [11]

COP(N)(=S)Oc1ccccc1C(=O)OC(C)C (stereo not drawn)
inactive: [12] | [1] | [2] | [3] | [4] | [5] | [6] | [7] | [8] | [9] | [13] | [10] | [11]

CCOP(=O)(N=C1SCCS1)OCC
inactive: [12] | [1] | [2] | [3] | [4] | [5] | [6] | [7] | [8] | [9] | [10] | [11]

Cc1ncsc1CCCl
inactive: [1] | [2] | [3] | [4] | [5] | [6] | [7] | [8] | [9] | [10] | [16] | [17] | [11]

CC(C)CC(N(C)C)C1(c2ccc(Cl)cc2)CCC1 (stereo not drawn)
inactive: [12] | [1] | [2] | [3] | [4] | [5] | [6] | [7] | [8] | [9] | [13] | [10] | [11]

NC(=O)c1cc([N+](=O)[O-])cc([N+](=O)[O-])c1
inactive: [12] | [1] | [2] | [3] | [4] | [5] | [6] | [7] | [8] | [9] | [13] | [10] | [11]

CCC1(c2ccccc2)C(=O)NC(=O)NC1=O
inactive: [12] | [1] | [2] | [3] | [4] | [5] | [6] | [7] | [8] | [9] | [13] | [10] | [11]
